{"source": "paper PMC5540273", "about": "(PLoS ONE, 2017);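 further: KINOMEscan kinase panel screen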"}
{"tested_on": "T1, NIM1", "T1 construct": "gene MGC42105", "conditions": "concentration: 1 μM,replicates: in singlicate; n = 1", "units": {"%Inh": "%"}}
{"smiles": "COC(=O)Nc1nc2cc(Oc3ccc(NC(=O)Nc4cc(C(F)(F)F)ccc4Cl)cc3)ccc2[nH]1.Cl", "note": "[GW697465]", "%Inh": 26}
{"smiles": "CS(=O)(=O)c1cccc(CNc2nc(Nc3ccc4c(c3)[C@@H]3C[C@@H]4CNC3=O)ncc2C(F)(F)F)c1", "%Inh": 0}
{"smiles": "COc1cccc(C2=C(Nc3cccc(Cl)c3)C(=O)NC2=O)c1", "note": "[SB-341556]", "%Inh": 3}
{"smiles": "Cc1ccc2c(-c3ccnc(Nc4ccc(C(F)(F)F)cc4)n3)cnn2n1", "note": "[GW819776]", "%Inh": 3}
{"smiles": "CN1CCN(CCNc2nc3cc(Oc4ccc(NC(=O)Nc5cc(C(F)(F)F)ccc5F)cc4)ccc3[nH]2)CC1.Cl.Cl", "note": "[GW768504]", "%Inh": 0}
{"smiles": "COc1cc2c(Nc3ccc(NC(=O)c4ccccc4)cc3)ncnc2cc1OCCCN1CCOCC1", "note": "[GSK301329]", "%Inh": 16}
{"smiles": "COc1cccc(OC)c1C(=O)Nc1cccc(-c2nn3ccccc3c2-c2ccnc(Nc3cccc(F)c3)n2)c1", "note": "[GSK361065]", "%Inh": 0}
{"smiles": "Cc1cccc(-c2nc(Nc3ccncc3)c3sccc3n2)n1", "note": "[GW869641]", "%Inh": 35}
{"smiles": "C[C@@H](Oc1cc(-n2cnc3cc(-c4cnn(C)c4)ccc32)sc1C(N)=O)c1ccccc1Cl", "note": "[GSK580432]", "%Inh": 64}
{"smiles": "Cn1ccc2ncnc(Oc3ccc(NC(=O)Nc4cnn(C(C)(C)C)c4)c(Cl)c3)c21", "%Inh": 0}
{"smiles": "Cn1ccc2ncnc(Oc3ccc(NC(=O)Nc4ccnc(C(F)(F)F)c4)c(Cl)c3)c21", "%Inh": 0}
{"smiles": "C[C@@H](Oc1cc(-n2cnc3cc(-c4ccncc4)ccc32)sc1C(N)=O)c1ccccc1Cl", "note": "[GSK479719]", "%Inh": 51}
{"smiles": "c1ccc(Oc2ccc(Nc3ccnc4ccc(-c5ccccn5)cc34)cc2)cc1", "note": "[GW407034]", "%Inh": 17}
{"smiles": "COC(=O)c1cccc(NC(=O)NC2CCN(c3ccnc(NCc4ccc(F)cc4)n3)CC2)c1", "note": "[GSK1379860]", "%Inh": 15}
{"smiles": "COc1cccc(CNC(=O)NC2CCN(c3ccnc(Nc4cc(OC)c(OC)c(OC)c4)n3)C2)c1", "note": "(stereo not shown) [GSK1379765]", "%Inh": 21}
{"smiles": "Cn1ccc2ncnc(Oc3ccc(NC(=O)Nc4cccc(C(F)(F)F)c4)c(Cl)c3)c21", "%Inh": 0}
{"smiles": "O=C(NCC1CC1)c1ccc(-c2cc(C(=O)NC3CC3)ccc2F)cc1", "note": "[GW810445]", "%Inh": 35}
{"smiles": "O=c1[nH]cc(-c2ccc(O)cc2)c2sc(-c3ccncc3)cc12", "note": "[GSK1033723]", "%Inh": 4}
{"smiles": "Cn1ccc2ncnc(Oc3ccc(NC(=O)Nc4cncc(C(F)(F)F)c4)c(Cl)c3)c21", "%Inh": 0}
{"smiles": "Cc1ccc(Nc2ccnc(Nc3ccc4c(c3)CS(=O)(=O)C4)n2)cc1O.Cl", "note": "[GW579362]", "%Inh": 17}
{"smiles": "N#Cc1cccc(C(=O)NC2CCN(c3ccnc(Nc4ccc(F)cc4)n3)C2)c1", "note": "(stereo not shown) [GSK1379708]", "%Inh": 16}
{"smiles": "C[C@@H]1CNc2c(sc3ccc4nc(-c5ccc(O)cc5)ccc4c23)C(=O)N1", "%Inh": 26}
{"smiles": "C[C@@H]1CNc2c(sc3ccc4nc(-c5ccncc5)ccc4c23)C(=O)N1", "%Inh": 0}
{"smiles": "Cl.Nc1n[nH]c2cc(-c3ccccn3)ccc12", "note": "[GSK2189892]", "%Inh": 0}
{"smiles": "CCNCC(Cc1ccccc1)NC(=O)c1cc(Br)c(-c2ccnc3[nH]ccc23)s1.Cl.Cl", "note": "(stereo not shown) [GSK1383280]", "%Inh": 20}
{"smiles": "CN(c1ccc2c(c1)nc(NCc1ccc(F)cc1)n2C)c1ccnc(Nc2ccc(CS(C)(=O)=O)cc2)n1.Cl", "note": "[GW813244]", "%Inh": 0}
{"smiles": "COc1cc2ncn(-c3cc(OCC4CCCCC4)c(C(N)=O)s3)c2cc1OC", "note": "[GSK204559]", "%Inh": 3}
{"smiles": "O=C(Nc1ccc(Oc2ccc3nc(NC(=O)C4CC4)cn3n2)c(F)c1)c1cccn(-c2ccccc2)c1=O", "%Inh": 0}
{"smiles": "Cl.Cl.NC[C@H](CC1CCCCC1)NC(=O)c1ccc(-c2ccnc3[nH]ccc23)s1", "note": "[GSK1581428]", "%Inh": 14}
{"smiles": "CSc1nccc(-c2c(-c3ccc(F)cc3)ncn2CCCN2CCOCC2)n1.Cl", "note": "[SB-217146]", "%Inh": 0}
{"smiles": "CCOC(=O)N1CCC(n2cnc(-c3ccc(F)cc3)c2-c2ccnc(N)n2)CC1", "note": "[SB-219952]", "%Inh": 31}
{"smiles": "CS(=O)(=O)Nc1ccc(-c2ccnc3[nH]ccc23)cc1", "note": "[GSK993273]", "%Inh": 13}
{"smiles": "O=C(Nc1cccc(C(F)(F)F)c1)c1cccc(Oc2ccc3nccn3n2)c1", "%Inh": 44}
{"smiles": "O=C(NOCC1CC1)c1cc(Br)c(F)c(F)c1Nc1ccc(I)cc1Cl", "%Inh": 25}
{"smiles": "CC(C)c1nc(-c2cccc(NS(=O)(=O)c3ccccc3)c2)c(-c2ccnc(Nc3ccc4c(c3)CN(C)CC4)n2)s1", "note": "[GSK1649598]", "%Inh": 29}
{"smiles": "OCCn1cc(-c2cnc3nnn(Cc4ccc5ncccc5c4)c3n2)cn1", "%Inh": 0}
{"smiles": "O=C(Nc1n[nH]c2cc(-c3ccco3)ccc12)C1CC1", "note": "[SB-737447]", "%Inh": 0}
